DRD3 antagonist – D3 dopamine receptor (human) antagonism; D3R cells, DiscoveRx beta-arrestin luminescence, antagonist mode; active compounds read low; max response, negative = inhibition, %; P35462; AID 652054; hit rate 2.5% among 360,000; in the data active = max response below about -50%; inconclusive = no clear call, values can overlap the other calls
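Cells expressing the human receptor were seeded at 1500 cells/well, incubated overnight at 37 degrees C in 5% CO2, then exposed to library compounds with dopamine controls for 90 minutes at 37 degrees C before luminescent detection.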
D1 antag – antagonists of human D1 dopamine receptor; P21728; hit rate 3.2% among 360,000; activity change, negative = inhibition, % at 10 µM; AID 504652; HEK293 TREx D1 cells, calcium flux, dopamine EC80; active compounds read low; in the data active = activity change below about -30%
Target sequence (P21728 whole entry, looked up): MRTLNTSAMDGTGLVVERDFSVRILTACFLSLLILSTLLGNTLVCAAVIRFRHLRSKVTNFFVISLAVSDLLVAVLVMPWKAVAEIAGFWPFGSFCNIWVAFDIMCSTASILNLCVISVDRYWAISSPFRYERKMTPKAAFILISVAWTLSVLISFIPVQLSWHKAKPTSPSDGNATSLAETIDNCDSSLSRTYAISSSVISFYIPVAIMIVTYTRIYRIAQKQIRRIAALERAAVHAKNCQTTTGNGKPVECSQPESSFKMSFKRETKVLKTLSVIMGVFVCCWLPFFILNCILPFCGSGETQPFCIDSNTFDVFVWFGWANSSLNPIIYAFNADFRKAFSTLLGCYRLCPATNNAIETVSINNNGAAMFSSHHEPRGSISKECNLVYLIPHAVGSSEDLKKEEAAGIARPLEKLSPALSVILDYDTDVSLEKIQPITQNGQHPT
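Allosteric or orthosteric antagonism assessed as attenuation of the calcium response to EC80 dopamine, added 180 s after compound, in induced HEK293 Trex D1 cells loaded with no-wash calcium dye.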
DRD3 agonist – activates the human D3 dopamine receptor; P35462; hit rate 0.58% among 410,000; AID 652048; D3R DiscoveRx beta-arrestin cells, luminescence, 90 min; max activation, %; in the data active = max activation above about 30%
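Cells at 1500/well, incubated overnight, then treated with pinned compounds (dopamine as control) for 90 min at 37 degrees C. DiscoveRx reagent added for 30 - 60 minutes at room temperature; luminescence read.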
D1 agonist – agonists of human D1 dopamine receptor | P21728 | HEK293 T-REx D1 cells, calcium flux, agonist mode | activation, % at 2 µM | hit rate 1% among 360,000; in the data active = activation above about 30%
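Inducible HEK293 T-REx D1 cells, force-coupled to calcium signalling, were plated at 4000 cells/well with tetracycline and held overnight at 30 C. After no-wash calcium dye loading, compound-evoked calcium rise over 180 s flagged agonists.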
D1 PAM – human D1 dopamine receptor positive modulation | AID 504651 | hit rate 0.036% among 360,000 | HEK293 TREx D1 cells, calcium flux, dopamine EC20 potentiation | potentiation, % at 10 µM; in the data active = potentiation above about 30%
Numbers stand for hits; - = inactive; ? = inconclusive; . = no result shown; ! = not confirmed by another sample. An excerpt weighted towards active compounds, which were near 6.1% of everything screened.

SMILES	DRD3 antagonist	D1 antag	DRD3 agonist	D1 agonist	D1 PAM
CCCCNc1oc(-c2ccc(COc3ccccc3C)o2)nc1C#N	.	-	-	-	-
COc1ccc(S(=O)(=O)NCC2CCCN(Cc3ccccc3Cl)C2)cc1 (configuration not stated)	-52	-	-	-	-
c1ccc2c(NCCc3c[nH]c4ccccc34)c3ccccc3nc2c1	?	-	-	-	-
CC(C)CCNC(=O)CCS(=O)(=O)c1cccc2nonc12	-	-	-	-	-
COc1cc(CN2CCCC(C(=O)N3CCc4ccccc4C3)C2)cc(OC)c1OC (configuration not stated)	-70	-	-	-	-
O=[N+]([O-])c1ccccc1S(=O)(=O)N1CCN(C2CCCC2)CC1	-59	-	-	-	-
CCOc1ccccc1NC(=O)Cn1c(=O)n(Cc2ccco2)c(=O)c2ccc(C(=O)NC3CCCC3)cc21	.	-	-	-	-
Cc1ccc(OCC(=O)Nc2ccc3nc(SCC(=O)N4CCCC4)sc3c2)cc1C	.	-	-	-	-
O=C(Nc1cc(Cl)cc(Cl)c1)c1coc(=O)c(Br)c1	-	-46.0	-	37.0	-
O=C(COC(=O)CSc1ccc([N+](=O)[O-])cc1)NCCc1ccccc1	-	-34	-	-	-
Cc1cccc(OCCNc2cc(N3CCN(CCO)CC3)ccc2[N+](=O)[O-])c1	-58	-	-	-	-
CNCc1c(OCc2ccccc2F)ccc2ccccc12	?	-81	-	39	-
Cc1ccc(CCNC(=O)c2ccc(CSCc3ccc(C)cc3)o2)cc1	.	-	-	31	-
COc1cc(NC(=O)CCN2CCN(c3ccccc3OC)CC2)cc(OC)c1	-99.2	.	-	.	.
O=C(c1ccc(Br)s1)N1CCN(C/C=C/c2ccccc2)CC1	-75	-	-	-	-
CCN(CC)C(=S)SCC(=O)Nc1nc(-c2ccccc2)c(-c2ccccc2)o1	-	-	-	-	-
COc1ccc(OCc2cc(C(=O)N(C)Cc3nccn3C)no2)c2ccccc12	-	-40	-	-	-
COCCCNC(=O)c1ccc(N2CCCC2)c(NS(=O)(=O)c2ccc(C)cc2)c1	-	-	-	-	-
CCSc1nnc2c(n1)OC(CC)N(C(C)=O)c1ccccc1-2 (configuration not stated)	.	-	-	-	-
Cc1cc(Br)ccc1OCCCCNCCO	-60	-	-	-	-
COc1ccc(C)cc1S(=O)(=O)N1CCCCCC1	-	-	-	-	-
CCOc1ccccc1NC(=O)Cn1c(=O)n(-c2ccc(Cl)cc2)c(=O)c2oc3ccccc3c21	.	-	-	-	-
CCOc1ccc(NC(=O)CNC(=O)c2nn(-c3ccc(OC)c(OC)c3)c(=O)c3ccccc23)cc1	-	-	37.4	-	-
CNc1sc(C(=O)c2ccc(F)cc2)c(N)c1-c1nc2ccccc2s1	-76	-	-	-	-
Cc1ccc(N=C2C(=O)Nc3ccc(Br)cc32)cc1	-67.2	-	-	-	-
SMILES	DRD3 antagonist	D1 antag	DRD3 agonist	D1 agonist	D1 PAM
COc1cc(/C=N/NC(=O)COc2ccc(Cl)cc2)ccc1OS(=O)(=O)c1ccc(C)cc1	-50	.	-	-	-
CCOc1ccccc1-c1c2cc(O)c(=O)cc-2oc2cc(O)c(O)cc12	-58	-	-	53	-
COCC(=O)N1CCN(c2ccc([N+](=O)[O-])cc2)CC1	-	-32	-	-	-
CC1CCCCN1S(=O)(=O)c1cc2c(=O)nc3ccccn3c2cc1Cl (configuration not stated)	.	-	-	-	-
COc1ccc(Cl)cc1NC(=O)CSc1nnc2[nH]c(=O)cc(C)n12	.	.	-	-	-
CCSc1ccc([C@@H]2[C@H]3C(=O)N(CC)C(=O)[C@H]3[C@]3(C(=O)OC)CCCCN23)cc1OC	-	.	62.7	.	.
CCCCN(C=O)c1c(CC)nc2c(OCc3ccccc3C)cccn12	-	.	-	.	.
Cc1ccc(C(C)C)cc1OCCOCCN1CCCC1	-66.1	-	-	-	-
COc1ccc(NC(=O)CC(C)=O)c(OC)c1	-	-	-	-	-
NS(=O)(=O)c1ccc(NC(=S)N2CCN(c3ccccc3Cl)CC2)cc1	-	-40	-	-	-

Screening data: PubChem BioAssay, National Center for Advancing Translational Sciences (NCATS)
